Experimental data: PubChem BioAssay (NCI)
This is part of a sample that, as a whole, favours compounds with a hit. Of some 79,000 tested, about 15% had one in any assay. Rule as the data show it: active = growth inhibition above about 70%; inactive = the rest.

Tests used:
[1] = NCI Yeast Anticancer Drug Screen. Data for the rad50 strain (AID 155);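 also: 0% = growth of vehicle-only cultures of the same strain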; settings: S. cerevisiae rad50 strain growth inhibition; at 50.0 µM; hits give high values
Method in brief: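 Genetically altered yeast (DNA repair pathway); compound treatment; growth inhibition vs vehicle ctrl.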

[2] = NCI Yeast Anticancer Drug Screen. Data for the mec2-1 strain (AID 157); settings: S. cerevisiae mec2-1 strain, at 50.0 µM, hits give high values
Method in brief: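 Strain: mec2-1 (DNA repair/cell cycle alteration). Compound exposure, then growth measured; inhibition expressed relative to vehicle.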

[3] = NCI Yeast Anticancer Drug Screen. Data for the sgs1 mgt1 strain (AID 161);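 also: 0% = growth of cultures given vehicle only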; settings: S. cerevisiae sgs1 mgt1 strain, at 50.0 µM, hits give high values
Method in brief: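 Inhibition of yeast growth, normalised to vehicle-treated controls, is reported for a strain bearing genetic alterations in DNA damage repair.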

[4] = NCI Yeast Anticancer Drug Screen. Data for the cln2 rad14 strain (AID 165);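 also: 0% = growth equal to vehicle treated cultures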; settings: S. cerevisiae cln2 rad14 strain, at 50.0 µM, hits give high values
Method in brief: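 Compounds are applied to the cln2 rad14 yeast strain, and growth is then compared with that of vehicle-treated cultures to give inhibition.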

[5] = NCI Yeast Anticancer Drug Screen. Data for the bub3 strain (AID 167); settings: S. cerevisiae bub3 mutant strain, at 50.0 µM, hits give high values
Method in brief: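 Yeast carrying a defined mutation is treated with each compound, and growth is compared with that of vehicle-exposed cells to give inhibition.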

[6] = NCI Yeast Anticancer Drug Screen. Data for the mlh1 rad18 strain (AID 175); settings: S. cerevisiae mlh1 rad18 strain growth inhibition; at 50.0 µM; hits give high values
Method in brief: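 Read-out is yeast growth inhibition, calculated against vehicle-only controls. The compound was applied to a strain engineered with DNA damage repair alterations.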

Measured: growth inhibition

CCC(=O)c1cc(-c2ccccc2)nc2ccc(OC)cc12
inactive: [1] 2.6% | [2] 1.2% | [3] 11.5% | [4] -23.4% | [5] -12.2% | [6] -24.4%

COC1(OC)CC2C(=O)N(Cc3ccccc3)C1C(S(=O)(=O)c1ccccc1)C2C(C)S(=O)(=O)c1ccccc1 (stereo not given)
inactive: [1] 14.1% | [2] -0.55% | [3] -24% | [4] -35% | [5] -26.7% | [6] 5%

N#Cc1nnc2cc(-c3ccccc3)nn2c1-c1ccco1
inactive: [1] 27.9% | [2] 11.2% | [3] 16.3% | [4] 35.5% | [5] 28.1% | [6] 31.4%

COc1cc(C2C3=C(N=C4SC(C(C)=O)=C(C)N42)c2ccccc2CC3)cc(OC)c1OC (stereo not given)
inactive: [1] -30.4% | [2] -48.6% | [3] -22.2% | [4] 3.2% | [5] -35.7% | [6] -17.8%

CC(C)(C)OC(=O)NCCCCC(NC(=O)OC(C)(C)C)C(=O)O (stereo not given)
inactive: [1] 3.65% | [2] 8.55% | [3] 9.7% | [4] 2.8% | [5] 5.95% | [6] -8.65%

CN1CCN(C(=S)N(C)C(=O)c2ccc(Cl)cc2)CC1
inactive: [1] 13.3% | [2] -20.1% | [3] -20.3% | [4] 19.1% | [5] -22.9% | [6] -9.65%

C/C(=N/NC(N)=S)c1cn[nH]c1C
inactive: [1] -64.3% | [2] -19.9% | [3] -16.1% | [4] -55.4% | [5] 4.5% | [6] -1.6%

N#CCCC1(c2ccccc2)CCC/C(=C/c2ccccc2)C1=O (stereo not given)
inactive: [1] 11.8% | [2] 14.1% | [3] 1.7% | [4] 7.1% | [5] 17.4% | [6] 3%

S=C(S)NC1CCCCC1
inactive: [1] -28.9% | [2] -18.3% | [3] -12.2% | [4] -44% | [5] -13.1% | [6] -3.75%

O=C1C(=Nc2ccc(Cl)nc2)CC(c2ccccc2)N1c1ccc(Cl)nc1 (stereo not given)
inactive: [1] 7.9% | [2] 9.25% | [3] 16.1% | [4] 22.4% | [5] 3% | [6] -4%

COC1CCC(C2=NC3CCCCC3SC2)CC1 (stereo not given)
inactive: [1] 13.6% | [2] 18.8% | [3] 21.5% | [4] -10.6% | [5] 54.8% | [6] 31.7%

CC(=O)OC1CN(c2ccccc2)CC(OC(C)=O)CN(c2ccccc2)C1 (stereo not given)
inactive: [1] 38.5% | [2] 3.95% | [3] 38% | [4] -24.4% | [5] 2.1% | [6] 31.8%

CC(=O)NCCC(=O)NCCSC(C)=O
inactive: [1] -15% | [2] -12% | [3] 18.9% | [4] 6.15% | [5] -3.35% | [6] 9.25%

CC(=O)c1cccc(NC(=O)Nc2cccc(O)c2)c1
inactive: [1] 4.5% | [2] 19.9% | [3] -5.35% | [4] 7% | [5] 56.1% | [6] -0.25%

NC(CO)C(=O)NCCS(=O)(=O)O (stereo not given)
inactive: [1] -10.7% | [2] 9.6% | [3] -3.7% | [4] 22.1% | [5] -7.05% | [6] -6.95%

N#Cc1ccccc1CC(O)(c1ccccc1)c1ccccc1
inactive: [1] 36.5% | [2] -5.85% | [3] -7.75% | [4] 13.7% | [5] -10.2% | [6] 9.8%

CC(C)(C#N)OC(=O)Nc1c(Cl)cccc1Cl
inactive: [1] 2.4% | [2] -23.2% | [3] 5.15% | [4] 3.6% | [5] 11.2% | [6] 6.5%

C=C1C(=O)O[C@H]2C3OC3(C)CC/C=C(/C(=O)OC)[C@@H](OC(C)=O)[C@H](OC(=O)C3(C)OC3C)[C@H]12 (stereo not given in full)
inactive: [1] 12.6% | [2] 31.8% | [3] 13.5% | [4] 22.4% | [5] 5.55% | [6] 8.85%

COc1ccc(C(O)Cc2cc(=O)cc(-c3ccccc3)[nH]2)cc1 (stereo not given)
inactive: [1] 2.2% | [2] -4.95% | [3] 2.2% | [4] -40.3% | [5] 9.85% | [6] -1.4%

OCc1sccc1-n1cccc1
inactive: [1] -19.4% | [2] -47.5% | [3] -16.6% | [4] 5.75% | [5] -48.5% | [6] -28.6%
